55 molecules from PubChem BioAssay AID1910 (Broad Institute, 2009) can be followed below.

Out of some 300,000 compounds screened, about 950 (0.32%) were called active. The sample as a whole holds a higher share of actives than the screen did. A number with no mark means an inactive call.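 The calls were made as follows: active = mean activation of at least 10% of the iron chelator positive control signal, with at least half of replicates also reaching 10%; inconclusive = mean and replicate majority disagree about reaching 10%; inactive = mean and most replicates under 10%.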

This test is described as follows: HIF pathway transcriptional activators, primary screen, cell-based, U2OS HRE-luciferase, luminescence (AID 1910). The following applies: U2OS HRE-luciferase reporter, active compounds read high, screened at 7.5 µM (by protocol), normalized: DMSO 0%, desferrioxamine 100%. Background: In a reporter assay the amount or activity of a reporter protein is the signal.
Take `CCOc1ccccc1NS(=O)(=O)c1cc2c3c(c1)C(C)C(=O)N3CCC2` (stereo not given): the activation was -0.238%.
For `CCNC(=S)N1CCN(CCN=CC2=C(O)CC(C)(C)CC2=O)CC1`, the activation was -0.656%.
The result for `Cc1ccc(Nc2c3c(nc4ccccc24)CCC3)cc1` reads 97.4% (active).
In the case of `O=C(N[C@@H](Cc1ccccc1)C(=O)OCc1ccccc1)c1nc[nH]c1C(=O)NC1CCNCC1`, the activation is 1.06%.
`O=C(Nc1ncccc1O)c1ccc(S(=O)(=O)N2CCCCCC2)cc1`: the activation is 3.25%.
In the case of `COc1ccc(-n2c(-c3ccc(OC)c(OC)c3)n[nH]c2=S)cc1`, the activation is 1.1%.
Under `CCOC(=O)C1CCN(C(=O)COC(=O)C2CCN(S(=O)(=O)c3ccc4c(c3)OCCO4)CC2)CC1` stands 0.496%; under `Cc1nnc(N/N=C/C2CC=CCC2)[nH]c1=O` (stereo not given), -0.414%; under `COc1cccc(/C=N/Nc2cc(C)nc(-c3ccccc3O)n2)c1O`, 0.0705%.
Under `N#CCC(=O)N/N=C/c1ccc(SCC(=O)Nc2ccccc2)o1` stands 105% (active); under `CCS(=O)(=O)Nc1cc(C(=O)OC)ccc1C(=O)OC`, -0.124%.
Under `COc1ccc(S(=O)(=O)N2CCOC2CNC(=O)C(=O)NCc2ccncc2)cc1OC` (stereo not given) stands 0.131%.
Regarding `COc1ccc(-c2cc(C(=O)NCCCn3ccnc3)no2)cc1`, the activation was 1.05%.
For `Oc1ccc(Br)cc1/C=N/Nc1ccccn1`, the activation was 90.5% (active).
With `Oc1ccc(N=Nc2nccs2)c(O)c1`, the activation is -0.857%.
The result for `CCc1cccc(C)c1NC(=O)COC(=O)CC1CCCC1` reads -0.451%; that for `COc1ccc(CNC(=O)C2CCN(C(=O)c3ccccc3)CC2)cc1`, -0.358%; that for `CCN(CC(=O)Nc1c(F)cccc1F)C(=O)c1ccc(Sc2nncn2C)c([N+](=O)[O-])c1`, 0.52%.
`CCCCCN(C(=O)CCC(=O)OCC(=O)NC1CCC(C)CC1)c1c(N)n(CCCC)c(=O)[nH]c1=O` (stereo not given): the activation is 0.288%.
`CN(C)CCCNC(=S)N1CCC(c2nc3ccccc3[nH]2)CC1`: the activation is 0.0482%.
On to `COc1ccc(NC(=O)CCCC(=O)c2ccccc2)cc1`, for which the activation is 0.37%.
Take `O=C(CCNC(=O)c1ccc(Br)cc1)NCCCc1ccccc1`: the activation is 0.558%.
`NC(=O)c1ccsc1NC(=O)COC(=O)Cc1n[nH]c(=O)c2ccccc12`: the activation is 0.145%.
Under `CC(C)NC(=O)NC(=O)CSc1nnc(-c2ccccc2F)n1N` stands 88% (active); under `O=C(Nc1ccc(F)c([N+](=O)[O-])c1)C1CCCO1` (stereo not given), -0.403%.
The result for `O=c1[nH]snc1-c1c(Cl)cccc1Cl` reads -0.133%; that for `O=C(NCc1ccc(Cl)cc1)C(=O)NCC1CCCN1S(=O)(=O)c1cccs1` (stereo not given), -0.199%.
Consider `O=C(CNC(=O)C12CC3CC(CC(C3)C1)C2)OCC(=O)N1CCCCC1`, for which the activation is -0.325%.
`O=C(Cc1ccccc1)n1nc(-c2ccccc2)nc1NCc1ccco1`: the activation is 1.38%.
Regarding `CC(C)N(Cc1ccccc1)C(=O)COC(=O)c1ccccc1SCC(=O)N1CCCC1`, the activation is -0.658%.
For the molecule `Cc1onc(-c2ccccc2Cl)c1C(=O)OCc1nnc(-c2ccccc2)o1`, the activation was 0.814%.
The result for `O=C(Nc1ncccc1O)c1ccc(C(=O)c2ccccc2)cc1` reads 14.2% (active); that for `CC(C)CN(CC(C)C)C(=O)CN1c2cccc3cccc(c23)S1(=O)=O`, -19%.
Consider `COc1ccc(NC(=O)CCC(=O)Nc2cc(OC)c(NC(=O)c3ccco3)cc2OC)c(OC)c1`, for which the activation was -0.226%.
For the molecule `O=C1CC2(CCN(C(=O)COc3ccc(F)cc3)CC2)Oc2ccccc21`, the activation was -0.0585%.
As for `Cc1ccc(OCCCCc2c(C)n[nH]c2C)cc1`, the activation was 0.618%.
Turning to `COc1cccc(NC(=O)CSc2nccn(-c3ccc4c(c3)OCCO4)c2=O)c1`, the activation is 0.704%.
In the case of `C=CCNC(=O)/C=C/c1ccc(C(C)C)cc1`, the activation was 2.38%.
In the case of `Cc1ccc(SCC(=O)Nc2nncs2)cc1`, the activation is -0.275%.
In the case of `COc1cccc(N2CC(C(=O)NCc3n[nH]c(=O)c4ccccc34)CC2=O)c1` (stereo not given), the activation was 3.45%.
`N#CCCN(C(=O)COC(=O)C1CCN(c2ccc(C(F)(F)F)cn2)CC1)c1ccc(F)cc1`: the activation is 0.186%.
As to `Cc1ccccc1N1CCN(Cc2nc(Cc3ccccc3F)no2)CC1`, the activation is 0.117%.
Turning to `O=C(CCCCO)c1ccc(O)c(Cl)c1`, the activation was -0.731%.
As for `CC1CCc2[nH]c3ccc(C(=O)N(C)CC(=O)Nc4cccc(F)c4)cc3c2C1` (stereo not given), the activation was 0.749%.
In the case of `CC(=O)N1CCN(CCN=CC2=C(O)CC(C)(C)CC2=O)CC1`, the activation was -0.482%.
Regarding `Cc1c(Cl)c([N+](=O)[O-])nn1CCCC(=O)Nc1cc(Cl)ccc1Cl`, the activation was -0.466%.
For `COc1cc(OC)c(OC)cc1CN1CCN(C(=O)c2cccc3ccccc23)CC1`, the activation was -7.26%.
As to `CCOc1ccc(NC(=O)c2ccc(NC(=O)CN3C(=O)C(=O)N(CC(C)C)C3=O)cc2)cc1`, the activation is -0.207%.
As to `COc1ccc(NC(=O)c2cccc(NC(=O)c3ccco3)c2)c(OC)c1`, the activation was 10.1% (active).
As for `Cc1nnc(N/N=C/c2ccccn2)[nH]c1=O`, the activation is 117% (active).
The result for `O=C(NC1CCCC1)c1cc(-c2ccccc2)on1` reads 25.3% (active).
For the molecule `CCOc1ccc(C(C)=O)cc1COC(=O)CNC(=O)c1cccs1`, the activation was 0.00171%.
`C/C(=N\NC(=O)Cc1ccc(Br)cc1)c1cccnc1`: the activation was 24.8% (active).
Regarding `CCCNC(=S)N1CCCC(c2nc3ccccc3[nH]2)C1` (stereo not given), the activation is 99.5% (active).
Consider `COc1cc(NC(=O)C2CC(c3ccccc3O)=NO2)c(OC)cc1Cl` (stereo not given), for which the activation was -1.02%.
